From the OligoGym collection
Note: reference of the scale not given here.

These sequences were tested against MUSTN1 (assay: pooled miR-30 sensor sort-seq; sequence = guide strand). Details: shRNA.
Work on TTGATTTCCTGGTTCTTGGTCA yielded a sensor-assay potency score (higher = more potent) of 0.114. AGCTTGCTCACACTCTCGCATG was tested, and the sensor-assay potency score (higher = more potent) was -2.04. ACACTCTCGCATGACCTGGTAG was tested, and the sensor-assay potency score (higher = more potent) was -0.661. TCAAAGACAGTCTCGGTACCTG was tested, and the sensor-assay potency score (higher = more potent) was -0.0062. TAGGTCTTGGACTTGATTTCCT was tested, and the sensor-assay potency score (higher = more potent) was -0.449. TTTATTGGTGCTTCCAAGGTGC was tested, and the sensor-assay potency score (higher = more potent) was 0.442. TCACACTCTCGCATGACCTGGT showed a sensor-assay potency score (higher = more potent) of 0.595. TTCCTGGTTCTTGGTCAGGTTT showed a sensor-assay potency score (higher = more potent) of -1.77. TTGCTCACACTCTCGCATGACC gave a sensor-assay potency score (higher = more potent) of -1.08. With TCGCATGACCTGGTAGGTCTTG the sensor-assay potency score (higher = more potent) was -0.987. Sequence TCTTGGTCAGGTTTCCTCGGGC has a sensor-assay potency score (higher = more potent) of 0.0366. Sequence TTCTTGGTCAGGTTTCCTCGGG has a sensor-assay potency score (higher = more potent) of -0.747.

These sequences were tested against MUTED in the same assay as above. Details: shRNA.
TTATCTTATAAAGCTTACCCAC gave a sensor-assay potency score (higher = more potent) of -1.06. In the case of TTGTCTACATTACTCATGCAGT, the sensor-assay potency score (higher = more potent) is reported as -0.842. For TTGTTTACCATAAATCTCGAAA, the sensor-assay potency score (higher = more potent) was -0.16. In the case of TTTTCTGTGCTCTTCATCCACT, the sensor-assay potency score (higher = more potent) is reported as -0.826. With TAATAAACTATTGTTAACCCTG the sensor-assay potency score (higher = more potent) was 0.0836. Work on TTTCTCACTAGCTACTAAGTGG yielded a sensor-assay potency score (higher = more potent) of -0.662. Work on TTTTTTGTCTACATTACTCATG yielded a sensor-assay potency score (higher = more potent) of -0.517. TTTACATTTAACATGGACCATT gave a sensor-assay potency score (higher = more potent) of -1.07. TAAGTGGTCACTATGAATCTTT gave a sensor-assay potency score (higher = more potent) of -0.505. Sequence TTGTTCTTTAAGCCTTTCCATG has a sensor-assay potency score (higher = more potent) of -1.47. In the case of TTTCTAAGAAGTCTATACCTAC, the sensor-assay potency score (higher = more potent) is reported as -0.621. Sequence TTTAACATGGACCATTTGCTGT has a sensor-assay potency score (higher = more potent) of -1.08.

The sequences below were run against MYBL1 in the same assay as above. Details: shRNA.
In the case of TTTGATAGAATTATCAGTCCTT, the sensor-assay potency score (higher = more potent) is reported as 1.06. TAAAGGAACAGCTTCACTGTTG gave a sensor-assay potency score (higher = more potent) of -0.055. Sequence TAGATCTTCTAATAGTAGGTGT has a sensor-assay potency score (higher = more potent) of 0.293. For TTGAAGTACTACTGGTAGCTGT, the sensor-assay potency score (higher = more potent) was 0.338. In the case of TAGAATTATCAGTCCTTCCTGG, the sensor-assay potency score (higher = more potent) is reported as 0.631. For TTTCTCTACACTGCTTGCCTAT, the sensor-assay potency score (higher = more potent) was -0.646. In the case of TAGTAGGTGTTCTAAACCCTAC, the sensor-assay potency score (higher = more potent) is reported as -0.956. With TAATTTATCATCCTCGTCCCTT the sensor-assay potency score (higher = more potent) was -0.0916. TTCTTCTTTTAAAACTTCCCGA gave a sensor-assay potency score (higher = more potent) of -0.736. TTCAAGTACAAGACTGACGTTA showed a sensor-assay potency score (higher = more potent) of 0.474. TTCGCTTTCTTCTAACTTCATT was tested, and the sensor-assay potency score (higher = more potent) was -1.09.

These sequences were tested against MYCBPAP in the same assay as above. Details: shRNA.
With TTTTCTTTGACATTCTCTGAGG the sensor-assay potency score (higher = more potent) was -0.601. In the case of TCTCCTTGTAGGACATTGCTAA, the sensor-assay potency score (higher = more potent) is reported as -0.62. TTCTTTGTCTTTGATCCCCAGT gave a sensor-assay potency score (higher = more potent) of -0.525. Work on TTTCTTGTCATCCTTTGCCTTG yielded a sensor-assay potency score (higher = more potent) of -0.95. TTTCTTGTCTTCTTTGTCTTTG was tested, and the sensor-assay potency score (higher = more potent) was -0.276.
